Screening results from PubChem.
This is a sample that favours compounds with a hit; in the whole collection about 3.1% have one here.
TrxR1 substrate = rat thioredoxin reductase 1 substrate activity; purified TrxR1 substrate turnover, NADPH consumption readout; Potency, µM (series often up to 114 µM), for the others: at the top dose activity change, negative = substrate turnover; actives 0.01% (n = 390,000); further: on the % scale 0 is the no-effect control and ±100 the full control effect; nearly all actives have a fitted effect of over 50% in size
Target sequence (O89049 whole entry, looked up): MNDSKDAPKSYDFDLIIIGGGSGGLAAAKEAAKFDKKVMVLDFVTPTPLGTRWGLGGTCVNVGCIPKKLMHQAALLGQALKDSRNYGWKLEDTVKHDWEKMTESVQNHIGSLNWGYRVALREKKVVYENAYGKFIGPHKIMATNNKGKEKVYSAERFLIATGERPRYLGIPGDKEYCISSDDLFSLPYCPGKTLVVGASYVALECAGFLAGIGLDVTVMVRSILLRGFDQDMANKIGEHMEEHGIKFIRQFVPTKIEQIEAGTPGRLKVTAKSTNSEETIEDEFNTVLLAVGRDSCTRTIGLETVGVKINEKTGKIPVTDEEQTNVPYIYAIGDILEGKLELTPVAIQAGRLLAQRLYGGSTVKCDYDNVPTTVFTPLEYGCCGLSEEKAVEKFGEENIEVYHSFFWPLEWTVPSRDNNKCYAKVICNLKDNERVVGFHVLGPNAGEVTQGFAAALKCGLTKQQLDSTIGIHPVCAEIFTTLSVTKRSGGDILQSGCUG
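Rat TrxR1, dispensed at 90 nM, was prereduced with 400 uM NADPH (final) for 5 min at ~22 deg C, then incubated with compound 15 min before 400 uM selenite. A first-read NADPH fluorescence drop versus no-compound background flagged substrates.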
A549 viability = A549 cytotoxicity, counter-screen for Nrf2 inhibitors | A549 ARE-Fluc cells, CellTiter-Fluor viability, 18-24 h | Potency, µM (highest dose often 46 µM), without a hit: at the highest dose activity change, negative = cytotoxicity, actives largely listed as inhibitors | actives 0.16% (n = 390,000); further: on the % scale 0 is the no-effect control and ±100 the full control effect
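A549 ARE-Fluc cells in 5% FBS OPTI-MEM, 5000 cells/well, rested 2 h then exposed to compounds in concentration-response for 18-24 h at 37 °C. Viability by CellTiter-Fluor fluorescence (Ex 405/Em 525) after 30 min; luciferase luminescence (BugLite, 15 min, RT) read afterwards.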
Mito fusion act = blocks mitochondrial division or promotes mitochondrial fusion; S. cerevisiae fusion-defective mutant growth rescue, CellTiterGlo 48 h; Potency, µM (series often up to 46.1 µM), for inactives: top-dose growth rescue (activation), usual class: activators; actives 0.23% (n = 320,000); AID 485298; further: % of control where 0% means no effect; nearly all actives have a fitted effect of over 45% in size
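Temperature-sensitive fusion-defective S. cerevisiae (e.g. fzo1-1, mgm1-5) were grown with compound in YPEG medium (3% ethanol, 3% glycerol) for 48 hours at 37C. Growth rescue was measured as viability by CellTiterGlo luminescence after 10 minutes at ambient.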
IDH1 R132H inh = human IDH1 R132H inhibition; O75874; IDH1-R132H enzyme, NADPH consumption, diaphorase/resazurin fluorescence; Potency, µM (highest dose often 76.6 µM), inactives show top-dose activity change, negative = inhibition, actives largely listed as inhibitors; actives 0.093% (n = 390,000); AID 602179; further: on the % scale 0 is the no-effect control and ±100 the full control effect; nearly all actives have a fitted effect of over 65% in size
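IDH1-R132H (0.5 ug/mL) preincubated 30 min with compound, then NADPH (0.016 mM) and alpha-KG (2 mM) added; 80 min at RT, pH 7.5. Remaining NADPH coupled via diaphorase/resazurin to fluorescence (540/590 nm); concentration-response curves normalized to no-enzyme control.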
Nrf2 block = inhibitors of Nrf2 signaling; A549 ARE-Fluc reporter, luciferase luminescence, 18-24 h; AID 504444; actives 2.1% (n = 360,000); Potency, µM (top dose mostly 46 µM), for the others: at the highest dose activity change, negative = inhibition, actives largely listed as inhibitors; further: on the % scale 0 is the no-effect control and ±100 the full control effect; nearly all actives have a fitted effect of over 60% in size
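Two sequential reads on A549 ARE_Fluc cells exposed to compound for 18-24 h: a CellTiter-Fluor fluorescence read for viability, then a luciferase luminescence read for Nrf2/ARE activity.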
TrxR1 inh = rat TrxR1 inhibition | O89049 | recombinant rTrxR1, NADPH fluorescence consumption, selenite substrate | Potency, µM (highest dose often 114 µM), for the others: at the highest dose activity change, negative = inhibition, usual class: inhibitors | actives 1% (n = 390,000); further: on the % scale 0 is the no-effect control and ±100 the full control effect; nearly all actives have a fitted effect of over 65% in size
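Rat TrxR1 (90 nM in the dispensed reagent) was pre-reduced with 400 uM NADPH for 5 min at room temperature, then incubated with compound for 15 min. After 400 uM selenite was added, NADPH fluorescence (Ex 340/Em 450 nm) was followed for 8 min.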
* = called active by the depositor; ? = inconclusive; . = no result given; [ ] = another dose, or the depositor's remark. The call rests on the fitted dose curve; in most records, active means well fitted curve in the direction sought with a large enough effect; inconclusive means small, poorly fitted or top-dose-only effect, or another doubt; inactive means no such curve, though single readings can be large; an effect the other way counts as inactive or inconclusive. Potency means the concentration at half of the fitted maximal effect.

SMILES	TrxR1 substrate	A549 viability	Mito fusion act	IDH1 R132H inh	Nrf2 block	TrxR1 inh
COC(=O)c1c(-c2cccs2)csc1NC(=O)c1cc(OC)c(OC)c(OC)c1	15%	-10%	.	9%	-13%	31%
CC(=O)c1cn(CC(=O)Nc2ccccc2C)c2ccccc12	-5%	-6%	12%	3%	9.2µM*	-3%
O=C(c1ccc(Cl)cc1)N(c1ccccn1)C1CCCCC1	7%[57.1 µM]	1%	4%	10%	1%	14%[57.1 µM]
O=C(N/N=C/c1ccccc1C(=O)O)c1ccc(COc2cccc3cccnc23)cc1	8%[57.1 µM]	5%	1%	-14%	1%	12%[57.1 µM]
Cc1ccc(SCCNC(=O)/C=C/c2ccc([N+](=O)[O-])cc2)cc1	-17%	12%	16µM*	8%	-10%	-20%
O=C(Nc1cccc(S(=O)(=O)Nc2ccccc2F)c1)c1ccco1	8%[57.1 µM]	-3%	.	-4%	?	14%
OC1=C(O)c2nc3cc(C(F)(F)F)ccc3nc21	-5%	1%	0%	-1%	18%	2µM*
O=S(=O)(c1ccc2c(c1)OCCO2)N1CCN(S(=O)(=O)c2c(Cl)cc(C(F)(F)F)cc2Cl)CC1	.	-6%	.	.	-5%	.
O=C(Cn1ncc(Cl)c(Cl)c1=O)NCC1CCCCC1	-2%	-3%	-8%	9%	14%	35µM*
O=C(NCc1ccco1)[C@@H]1CCCN1C(=O)c1cccs1	4%	1%	0%	0%	-5%	79µM*
CCC(CC)c1nn2c(=O)cc(COc3ccc(NC(=O)c4ccccc4C)cc3)nc2s1	1%	-1%	.	10%	8%	9%
COc1cc(CC(=O)Nc2nc(-c3ccccc3)c(C(C)=O)s2)cc(OC)c1OC	7%	-11%	-6%	9%	21µM*	11%
COc1ccc2c(Sc3ccccc3)c(C(=O)NCCN(C)C)[nH]c2c1	-9%	8%	.	0%	10%	?
Cc1ccc2[nH]c3c(=O)n(CC(=O)N4CCN(c5ccccc5F)CC4)ncc3c2c1	6%	-12%	.	-13%	?	22%
CSc1nc(O)c(C(c2cccc([N+](=O)[O-])c2)c2c(O)nc(SC)[nH]c2=O)c(=O)[nH]1	-14%	5%	-2%	-20%	-5%	45µM*
O=C(/C=C/c1ccccc1Cl)c1ccc[nH]1	-15%	-1%	14µM*	2%	-1%	-28%
CCCN1CNc2c(c(=O)[nH]c(=S)n2CCc2ccccc2C)C1	0%	7%	.	.	9%	5%
COc1ccc(Cl)cc1NC(=O)C1CCCN(S(=O)(=O)c2ccc3c(c2)CCCC(=O)N3)C1 (centres undefined)	-12%	2%	.	-13%	?	12%
COc1ccccc1-c1noc(-c2ccc(N(C)Cc3ccccc3)c([N+](=O)[O-])c2)n1	0%	-9%	.	0%	-9%	2%
CCN(CC)CCCNC(=O)C1CCN(S(=O)(=O)CC)CC1	0%[57.1 µM]	-1%	.	-5%	.	7%[57.1 µM]
OC1=C(O)c2nc3ccccc3nc21	2%	-15%	0%	0%	3%	1.3µM*
Cc1cccc(C)c1NC(=S)NCCSc1ccc(Cl)cc1	-5%[57.1 µM]	?	5%	4%	26µM*	4%[57.1 µM]
O=c1c(Br)ccc(Br)cc1Br	13%[11.4 µM]	?	.	?	?	0.2µM*
Cc1ccc(C(CC(=O)NCc2ccco2)c2ccc(OC(C)C)cc2)cc1 (centres undefined)	-6%	?	2%	12%	7.3µM*	2%
Cc1ccc2cc(CCl)c(Cl)nc2c1	0%	0%	6%	9%	11%	45µM*
